Only some compounds are listed: those with a hit (about 11% of all), similar ones and a draw of the others.
HCV inhibitor – blocks hepatitis C virus | Huh7.5.1 HCVcc-Cre infection, luciferase reporter, 44 h | Potency, µM (series often up to 41.8 µM), most hits filed as inhibitors | 3.4% of 340,000 active
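Compounds are dispensed onto cells plated 4 h earlier at 1,000 per well, with HCVcc-Cre virus (about 0.5 moi) added next. Following 44 h of culture, luminescent signal is measured for 15 sec after 15 min with substrate at room temperature.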
Pf growth 48h – P. falciparum growth inhibition at 48 hours (one generation) | AID 504832 | P. falciparum luciferase growth in erythrocytes, 48 h | 5.9% of 310,000 active | Potency, µM (highest dose often 28.7 µM), most hits filed as inhibitors
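Compounds are pin-transferred into medium, infected erythrocytes (2% hematocrit, 0.1% parasitemia final) are added, and plates sit one parasite generation at 37 C in 5% CO2. Detection reagent is then added and luminescence measured.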
Pf growth 96h – inhibits malaria parasite growth, 96 h. P. falciparum luciferase reporter growth, 96 h. Potency, µM (highest dose often 28.7 µM), actives largely listed as inhibitors. 6.9% of 320,000 active
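Cell-based qHTS: luciferase-tagged P. falciparum in erythrocytes (2% hematocrit, 0.05% parasitemia final) incubated with compounds for 96 hours, 37 C, 5% CO2; luciferase detection reagent then added and luminescence measured.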
AMA1-RON2 inh – disrupts binding of P. falciparum AMA1 to RON2; Potency, µM (series often up to 58.2 µM), usual class: inhibitors; AlphaScreen AMA1-biotinylated RON2 peptide binding; 0.2% of 360,000 active; further: nearly all actives have a fitted effect of over 45% in size
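AMA1 (3D7) with his tag at 25 nM final met compounds first, then biotinylated RON2 peptide at 25 nM; detection used donor plus acceptor beads, 10 µg/mL apiece, read by AlphaScreen after 30 min at room temperature.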
A number is an active result; n = inactive; u = inconclusive; x = no result given; [ ] = another dose, or the depositor's remark. The call rests on the fitted dose curve; in most records, active means well fitted curve in the direction sought with a large enough effect; inconclusive means small, poorly fitted or top-dose-only effect, or another doubt; inactive means no such curve, though single readings can be large; an effect the other way counts as inactive or inconclusive.

SMILES	HCV inhibitor	Pf growth 48h	Pf growth 96h	AMA1-RON2 inh
COc1ccc(-n2c(C)cc(C(=O)CCl)c2C)cc1	u	n	u	n
NS(=O)(=O)c1ccc(NC(=O)COC(=O)CC2Sc3ccccc3NC2=O)cc1 (stereo not drawn)	n	n	n	n
O=[N+]([O-])c1ccc(N2CCCC2)cc1NC(c1ccccc1)c1ccccc1	u	u	u	n
CCOc1cc(/C=N/NC(=O)c2c(-c3ccccc3)noc2C)ccc1O	n	n	u	n
COc1ccc(NC2CCCN(C(=O)COc3ccc(C(C)=O)cc3)C2)cc1 (stereo not drawn)	x	x	x	n
Cc1cc(Nc2ccc(Br)cc2)n2nc(C)nc2n1	n	2.3µM	u	n
Cc1cccc(-n2c(O)c(C=NCCCN3CCOCC3)c3ccccc3c2=O)c1	n	7.4µM	u	n
CC(Sc1nc2sccc2c(=O)n1-c1ccccc1)C(N)=O (stereo not drawn)	n	u	1.7µM	n
COCCn1c(SCC(=O)Nc2ccc(F)cc2)nc2c([nH]c3ccccc32)c1=O	n	u	3.29µM	n
Cc1cc(S(=O)(=O)N2CCCC2)ccc1OCC(=O)NCc1ccccn1	n	n	n	n
C[C@H](CO)N1C[C@H](C)[C@@H](CN(C)C(=O)Nc2ccc(F)cc2)Oc2ncc(-c3ccc(F)cc3)cc2C1=O	x	x	x	n
Cc1ccc(OCCCC(=O)NNC(=O)c2ccccn2)cc1	u	x	x	n
O=C(NCC(c1ccco1)N1CCCCC1)c1ccc(OCc2ccccc2)cc1 (stereo not drawn)	n	u	u	n
Cc1cccc(N2CCN(C(=O)C3CCN(c4ncnc5c4nc4n5CCCCC4)CC3)CC2)c1C	7.08µM	n	u	n
Cc1ccc(NC(=O)C2CCN(S(=O)(=O)c3cc([N+](=O)[O-])ccc3Cl)CC2)nc1	5.01µM	x	x	n
FC(F)(F)c1cc(-c2ccccc2)nc(N2CCOCC2)n1	8.9µM	n	n	n
CCc1cccc(NC(=O)CCNS(=O)(=O)c2cc(Br)cnc2N)c1	n	13µM	n	n
O=C(NCCc1nnc2ccc(NCc3ccc(F)cc3)nn12)c1ccccc1	n	u	u	n
CCn1c(SCC(=O)N2CC(C)OC(C)C2)nc2c([nH]c3ccccc32)c1=O (stereo not drawn)	n	6.57µM	u	n
N=c1c2c(-c3ccccc3)c(-c3ccccc3)n(Cc3ccco3)c2ncn1CCN1CCOCC1	u	u	n	n
CCOc1ccc2nc(NC(=O)C3CCN(c4cnccn4)CC3)sc2c1	u	9.3µM	n	n
C=CCOc1ccc(C2C(C#N)=C(N)N(Nc3ccccc3)C3=C2C(=O)CC(C)(C)C3)cc1OC (stereo not drawn)	u	8.3µM	8.3µM	n
Cc1ccc2nc(NC(=O)C3CCN(S(=O)(=O)c4cc([N+](=O)[O-])ccc4Cl)CC3)sc2c1	6.31µM	n	u	n
NC(=O)c1ccsc1NC(=O)COC(=O)c1ccccn1	n	n	n	n
O=C(CN1CCNCC1)Nc1ccc(Oc2ccccc2)cc1	7.9µM	n	n	n
SMILES	HCV inhibitor	Pf growth 48h	Pf growth 96h	AMA1-RON2 inh
C=CCNC(=O)c1ccc2c(=O)n(Cc3ccccc3OC)c(=S)[nH]c2c1	u	3.3µM	n	n
Cc1cc(NC(=O)CSc2nc3c(c(=O)n2-c2ccccc2)SC(C)C3)no1 (stereo not drawn)	n	u	4.1µM	n
CCCn1c(CC)nc([N+](=O)[O-])c1S(=O)(=O)c1ccccc1	13µM	10µM	u	n
Cc1ccc(C2CC2c2n[nH]c(=S)n2-c2ccc(C)cc2)cc1 (stereo not drawn)	25.1µM	n	x	n
CC1=C(C(=O)OC(C)(C)C)C(c2ccco2)C(C#N)=C(N)O1 (stereo not drawn)	n	n	2.1µM	n
CC1Oc2cc3c(-c4c(O)cc(O)c5c(O)c6c(cc45)OC(C)C(C)C6=O)c(O)cc(O)c3c(O)c2C(=O)C1C (stereo not drawn)	u	0.37µM	0.522µM	n
COc1ccc(NC(=O)CN(C)C(=O)c2cn(-c3ccccc3)nc2-c2cccs2)cc1	u	u	u	n
COc1ccccc1N1CCN(Cc2cccc(Br)c2)CC1	u	n	u	u
O=C(CN1CCC(n2nnc3cc(C(F)(F)F)ccc32)CC1)Nc1ccc2c(c1)CCC2	n	x	u	n
Cc1ccc(NC(=O)COc2ccccc2C(N)=O)cc1S(=O)(=O)N1CCCCCC1	5µM	u	4.7µM	n
FC(F)(F)c1cc(-c2cccs2)nc2nc(N3CCOCC3)sc12	n	u	u	n
Cc1sc2ncnc(N3CCN(CCOc4ccc(Cl)cc4)CC3)c2c1C	10µM	x	n	n
CCn1nc(-c2ccccc2)nc2c(=O)n(C)c(=O)nc1-2	2.8µM	n	n	n
O=c1cc(-c2ccc(O)cc2)oc2cc(O)c([C@@H]3O[C@H](CO)[C@@H](O)[C@H](O)[C@H]3O)c(O)c12	n	x	x	n
Cc1ccc(Cn2nnnc2CN2CCC(NC(=O)c3ccc(Br)cc3)CC2)cc1	n	3.7µM	u	n
COc1ccccc1N(C)S(=O)(=O)c1ccc(C(=O)NCC(c2ccco2)N2CCCCC2)cc1 (stereo not drawn)	22.4µM	x	x	n
CC1(C(=O)NS(=O)(=O)c2cccc(Cl)c2)CCN1C(=O)c1ccccc1CCc1ccccc1 (stereo not drawn)	x	x	x	n
CN(C)S(=O)(=O)c1cccc(NC(=O)c2cccc(NS(=O)(=O)c3ccccc3)c2)c1	13µM	u	n	n
Brc1ccc(CSc2nnc3ccccn23)cc1	n	n	n	n
CC(C)(C)OC(=O)C[C@H]1C/C=C\C[C@H](CC(=O)NCCO)C(=O)NCCOC1=O	n	x	x	n
COc1ccc([N+](=O)[O-])cc1NC(=O)Nc1ccc(OC)c(OC)c1	2.8µM	u	n[5.75 µM]	n
CCCN1CCN(C(=S)Nc2ccc([N+](=O)[O-])cc2)CC1	n	n	n	n
COc1ccc(C[C@H]2CN3C(=NC[C@H]3Cc3ccccc3)N2CCNC(=O)c2ccc(C)c(Br)c2)cc1	n	5.22µM	1.65µM	n
CON(C)S(=O)(=O)c1cccc(C(=O)NC2CCSc3ccccc32)c1 (stereo not drawn)	u	n	n	n
COc1ccc(/C=N/NC(=O)CCSc2nc3ccccc3s2)cc1	3.5µM	n	n	n
SMILES	HCV inhibitor	Pf growth 48h	Pf growth 96h	AMA1-RON2 inh
CC(=O)N(CCc1ccccc1C)Cc1cc2ccc(C)cc2[nH]c1=O	n	n	n	n
O=C(CN1C(=O)C(=O)N(Cc2ccco2)C1=O)Nc1ccccc1	n	x	x	n
CCCSc1cc(N2CCOCC2)nc(-c2ccccc2Cl)n1	n	x	11.7µM	n
Cc1cccc(N(Cc2ccccc2)C(=O)c2cc(S(=O)(=O)N3CCOCC3)ccc2Cl)c1	u	11.7µM	u	n
O=C(c1cc2ccccc2o1)N(Cc1nnc(-c2ccccc2Cl)o1)C1CC1	u	n	n	n
CCN(C[C@H]1N[C@@](CC)(C(=O)OC)[C@H]2C(=O)N(C)C(=O)[C@@H]12)C(=O)Nc1ccc(OC)cc1	n	x	x	n
COc1ccc(NS(=O)(=O)c2ccc(C(=O)N3CCN(Cc4ccccc4)CC3)cc2)cc1	11µM	u	u	n
Cc1ccc(NC(=O)c2ccc3nsnc3c2)c(C)c1	n	n	u	n
CN(C)S(=O)(=O)c1cccc(C(=O)NC2CCSc3ccccc32)c1 (stereo not drawn)	n	u	12µM	n
Clc1ccc2nc(-c3ccccc3)c(CC3CCCCC3)n2c1	x	x	x	n
CCN1C(=O)/C(=C/N(C)c2ccccc2)OC1=S	n	n	n	n
CC(C)(C)C1CCc2c(sc(NC(=O)c3cc(C4CC4)on3)c2C#N)C1 (stereo not drawn)	n	x	n	n

Screens from PubChem BioAssay.
